From PubChem BioAssay (EPA / NIEHS)
Values joined by “and” are separate entries in the source; they are usually repeats but may differ in a detail not shown here. Identical values can stand only once. Records with an inconclusive call do not appear. The source holds several records for some structures; these can differ, active in one and inactive in another. Active and inactive are the calls of the source. Rule for the calls, unless noted: active = hit-call score of the fitted dose curve at least 0.9, where 1 is the maximum; inactive = score below 0.9.

Tests used:
[1] = read-out: Interleukin-1 alpha (IL1a), IL1A (gene 3552); test: BSK_BE3C_IL1a: BioMAP Diversity Plus: BE3C Assay for Interleukin-1 alpha (IL1a) Biomarker Activity (AID 2283016); settings: primary human bronchial epithelial cells; actives raise or lower the signal
Outline: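 ELISA read-out of IL-1a from human lung bronchial epithelial primary cells, 24 h post-dose. Gain or loss of signal fitted relative to DMSO negative control.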

[2] = read-out: Monocyte Chemoattractant Protein-1 (MCP1), CCL2 (gene 6347); test: BSK_3C_MCP1: BioMAP Diversity Plus: 3C Assay for Monocyte Chemoattractant Protein-1 (MCP1) Biomarker Activity (AID 2283017); settings: primary human endothelial cells (HUVEC); actives raise or lower the signal
Outline: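 Primary human umbilical vein endothelial cells (3C system) were exposed to test chemical for 24 h, after which MCP-1 was quantified by ELISA. Activity was fitted bidirectionally against DMSO as negative control and baseline.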

[3] = read-out: Monocyte Chemoattractant Protein-1 (MCP1), CCL2 (gene 6347); test: BSK_4H_MCP1: BioMAP Diversity Plus: 4H Assay for Monocyte Chemoattractant Protein-1 (MCP1) Biomarker Activity (AID 2283018); settings: primary human endothelial cells (HUVEC); actives raise or lower the signal
Outline: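 HUVEC primary cells, 24 h post-dose, MCP-1 by ELISA. Gain or loss of signal fitted bidirectionally vs DMSO baseline. Cytotoxicity: SRB stain (0.1% after 10% TCA fixation), read 560 nm, parallel cultures.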

[4] = read-out: Human Leukocyte Antigen - DR isotype (HLADR), HLA-DRA (gene 3122); test: BSK_3C_HLADR: BioMAP Diversity Plus: 3C Assay for Human Leukocyte Antigen - DR isotype (HLADR) Biomarker Activity (AID 2283019); settings: primary human endothelial cells (HUVEC); actives raise or lower the signal
Outline: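 Primary human umbilical vein endothelial cells (3C system) were dosed with compound and cell-surface HLA-DR was quantified by ELISA at 24 h. Activity was fitted bidirectionally against DMSO as negative control and baseline.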

[5] = read-out: Interleukin-8 (IL8), CXCL8 (gene 3576); test: BSK_3C_IL8: BioMAP Diversity Plus: 3C Assay for Interleukin-8 (IL8) Biomarker Activity (AID 2283020); settings: primary human endothelial cells (HUVEC); actives raise or lower the signal
Outline: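 HUVEC, 3C stimulation; 24 h compound exposure; IL-8 read by ELISA; gain or loss of signal fitted relative to DMSO control.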

[6] = read-out: Monokine induced gamma interferon (MIG), CXCL9 (gene 4283); test: BSK_3C_MIG: BioMAP Diversity Plus: 3C Assay for Monokine induced gamma interferon (MIG) Biomarker Activity (AID 2283021); settings: primary human endothelial cells (HUVEC); actives raise or lower the signal;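 for AC50: MIG protein level measured by immunoassay in the treated endothelial cultures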
Outline: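 HUVEC, 3C system; 24 h chemical exposure; MIG by ELISA; bidirectional fit vs DMSO baseline.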

[7] = BSK_3C_SRB: Viability Assessment in the BioMAP Diversity Plus: 3C Assay (AID 2283023); settings: primary human endothelial cells (HUVEC);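 note: fitted both ways against DMSO so a hit may be signal rise or drop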
Outline: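 Primary human umbilical vein endothelial cells in the 3C system were read 24 h after compound dosing. Total protein was stained with 0.1% sulforhodamine B after 10% TCA fixation and read at 560 nm, with bidirectional fitting against DMSO as baseline.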

[8] = BSK_3C_Vis: BioMAP Diversity Plus: 3C Assay for Morphology Visualization (AID 2283025); settings: primary human endothelial cells (HUVEC);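 note: fitted both ways so gain or loss versus DMSO counts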;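 for AC50: light microscopy image of cell morphology used as background control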
Outline: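 HUVEC, 3C system; light microscopy of morphology at 24 h post-dose. Bidirectional fit vs DMSO baseline. Secondary readout, background-control function.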

[9] = read-out: Pselectin, SELP (gene 6403); test: BSK_4H_Pselectin: BioMAP Diversity Plus: 4H Assay for Pselectin Biomarker Activity (AID 2283026); settings: primary human endothelial cells (HUVEC); actives raise or lower the signal
Outline: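 HUVEC, 24 h chemical exposure; P-selectin read by ELISA. Bidirectional curve fit vs DMSO baseline; gain or loss of signal scored.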

[10] = BSK_4H_SRB: Viability Assessment in the BioMAP Diversity Plus: 4H Assay (AID 2283027); settings: primary human endothelial cells (HUVEC);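 note: cells exposed to compound for 24 h before staining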;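 for AC50: curves fitted both ways versus DMSO so AC50 may be loss or gain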
Outline: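 HUVEC, 24 h post-dose; 10% TCA fix, 0.1% SRB stain, A560 nm. Total protein = overt cytotoxicity, parallel to biomarker read. Bidirectional fit vs DMSO baseline.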

[11] = BSK_BE3C_SRB: Viability Assessment in the BioMAP Diversity Plus: BE3C Assay (AID 2283028); settings: primary human bronchial epithelial cells;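 for AC50: fitted both ways so AC50 may mark signal gain or loss versus DMSO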
Outline: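 Human primary bronchial epithelial cells were exposed to test chemicals for 24 h. Total protein in parallel cultures was then measured by staining with 0.1% sulforhodamine B after 10% TCA fixation, with absorbance read at 560 nm. Activity was fitted bidirectionally against DMSO.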

[12] = read-out: Thrombomodulin, THBD (gene 7056); test: BSK_3C_Thrombomodulin: BioMAP Diversity Plus: 3C Assay for Thrombomodulin Biomarker Activity (AID 2283029); settings: primary human endothelial cells (HUVEC); actives raise or lower the signal
Outline: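 HUVEC, 3C conditions; compound 24 h; thrombomodulin by ELISA; bidirectional curve fit vs DMSO baseline; parallel SRB total-protein staining for cytotoxicity.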

[13] = read-out: Urokinase-type plasminogen activator receptor (uPAR), PLAUR (gene 5329); test: BSK_4H_uPAR: BioMAP Diversity Plus: 4H Assay for Urokinase-type plasminogen activator receptor (uPAR) Biomarker Activity (AID 2283030); settings: primary human endothelial cells (HUVEC); actives raise or lower the signal
Outline: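 Primary human umbilical vein endothelial cells were exposed to chemical for 24 h before cell-surface uPAR was quantified by ELISA. Activity was fitted bidirectionally against the DMSO negative control baseline.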

[14] = read-out: Vascular endothelial growth factor receptor 2 (Homo sapiens) (UniProt P35968); test: BSK_4H_VEGFRII: BioMAP Diversity Plus: 4H Assay for Vascular endothelial growth factor receptor 2 (VEGFR2) Biomarker Activity (AID 2283031); settings: primary human endothelial cells (HUVEC); actives raise or lower the signal;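 for AC50: cell-surface VEGFR2 protein level quantified by ELISA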
Outline: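 Primary human umbilical vein endothelial cells in the BioMAP 4H system were dosed with test chemical, and 24 h later VEGFRII was measured by ELISA. Activity was fitted bidirectionally against DMSO as negative control and baseline.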

[15] = read-out: Human Leukocyte Antigen - DR isotype (HLADR), HLA-DRA (gene 3122); test: BSK_BE3C_HLADR: BioMAP Diversity Plus: BE3C Assay for Human Leukocyte Antigen - DR isotype (HLADR) Biomarker Activity (AID 2283032); settings: primary human bronchial epithelial cells; actives raise or lower the signal
Outline: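 Primary human bronchial epithelial cells (BE3C); 24 h chemical exposure; HLA-DR by ELISA; bidirectional curve fit vs DMSO baseline.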

[16] = read-out: Interferon-gamma inducible Protein 10 (IP10), CXCL10 (gene 3627); test: BSK_BE3C_IP10: BioMAP Diversity Plus: BE3C Assay for Interferon-gamma inducible Protein 10 (IP10) Biomarker Activity (AID 2283034); settings: primary human bronchial epithelial cells; actives raise or lower the signal
Outline: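 ELISA readout of IP-10 in BE3C system: primary human bronchial epithelial cells, 24 h post-dosing; bidirectional curve fit vs DMSO baseline.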

[17] = read-out: Monokine induced gamma interferon (MIG), CXCL9 (gene 4283); test: BSK_BE3C_MIG: BioMAP Diversity Plus: BE3C Assay for Monokine induced gamma interferon (MIG) Biomarker Activity (AID 2283035); settings: primary human bronchial epithelial cells; actives raise or lower the signal
Outline: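 Dose cells (human primary bronchial epithelial), incubate 24 h, quantify MIG by ELISA, then fit concentration–response in both directions relative to DMSO control.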

[18] = molecular target: human Vitamin D Receptor (VDR), VDR (gene 7421) (UniProt P11473); test: ATG_VDR_TRANS: Attagene TRANS-FACTORIAL HepG2 Assay for human Vitamin D Receptor (VDR) (AID 2283022; active = hit-call score of the fitted dose curve at least 0.9, where 1 is the maximum)
Outline: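 HepG2 cells were transiently transfected with multiple GAL4-UAS reporter units, so signal reflects exogenous chimeric receptor-Gal4 activity. After 24 h compound exposure, reporter mRNA was measured by RT-PCR, fluorescent labelling and capillary electrophoresis, fitted for gain of signal versus DMSO.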

[19] = read-out: Matrix Metallopeptidase 1 (MMP1), MMP1 (gene 4312); test: BSK_BE3C_MMP1: BioMAP Diversity Plus: BE3C Assay for Matrix Metallopeptidase 1 (MMP1) Biomarker Activity (AID 2283024); settings: primary human bronchial epithelial cells; actives raise or lower the signal
Outline: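 ELISA read-out of MMP1 in human lung bronchial epithelial primary cultures, 24 h post-dose; bidirectional curve fit vs DMSO baseline, gain or loss of signal scored.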

[20] = read-out: Vascular cell adhesion molecule 1 (VCAM1), VCAM1 (gene 7412); test: BSK_4H_VCAM1: BioMAP Diversity Plus: 4H Assay for Vascular cell adhesion molecule 1 (VCAM1) Biomarker Activity (AID 2283033); settings: primary human endothelial cells (HUVEC); actives raise or lower the signal
Outline: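 HUVEC, 24 h post-dose; VCAM-1 by ELISA. Bidirectional curve fit vs DMSO baseline. Parallel SRB total-protein stain (0.1% SRB after 10% TCA fixation, 560 nm) for cytotoxicity.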

Measured: AC50

Chain of human Vitamin D Receptor (VDR), VDR (gene 7421) (P11473 whole entry, looked up, the tested form may be a part): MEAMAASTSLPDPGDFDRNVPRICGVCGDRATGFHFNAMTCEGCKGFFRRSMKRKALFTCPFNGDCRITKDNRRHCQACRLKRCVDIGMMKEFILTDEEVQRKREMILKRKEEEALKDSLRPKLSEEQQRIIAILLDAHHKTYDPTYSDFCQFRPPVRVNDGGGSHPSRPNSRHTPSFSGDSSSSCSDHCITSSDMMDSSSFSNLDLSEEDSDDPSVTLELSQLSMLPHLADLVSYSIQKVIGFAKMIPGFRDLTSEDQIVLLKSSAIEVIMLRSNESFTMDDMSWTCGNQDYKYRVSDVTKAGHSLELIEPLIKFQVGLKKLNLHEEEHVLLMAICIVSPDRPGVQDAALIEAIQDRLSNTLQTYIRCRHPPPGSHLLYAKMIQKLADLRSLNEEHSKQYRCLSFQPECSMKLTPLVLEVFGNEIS

Cn1cnc([N+](=O)[O-])c1Sc1ncnc2nc[nH]c12
active: [7] 19.9 µM and 12.6 µM and 14 µM | [12] 3.36 µM
inactive: [1] | [2] | [3] | [4] | [5] | [6] | [8] | [9] | [10] | [11] | [12] | [13] | [14] | [15] | [16] | [17]

CC(C)CC(C)(O)C#CC(C)(O)CC(C)C (stereo not given)
not listed: [14] | [18] | [19] | [20]
inactive: all other assays above

Cc1ccc(C)c(O)c1
not listed: [1] | [9]
inactive: all other assays above

CCCCC(CC)COC(=O)c1ccc(C(=O)OCC(CC)CCCC)cc1 (stereo not given)
not listed: [18] | [19] | [20]
inactive: all other assays above

CCC(C)(C)C(=O)O[C@H]1C[C@@H](C)C=C2C=C[C@H](C)[C@H](CC[C@@H]3C[C@@H](O)CC(=O)O3)[C@H]21
inactive: [6] | [9]
active: [1] 33.1 µM | [2] 18.6 µM | [3] 0.392 µM | [4] 25.8 µM | [5] 26.5 µM | [7] 3.97 µM | [19] 31.9 µM | [8] 20 µM | [10] 10.1 µM | [11] 36.1 µM | [12] 0.526 µM | [13] 20 µM | [14] 26.9 µM | [15] 30.8 µM | [20] 29.9 µM | [16] 34.1 µM | [17] 36.7 µM

CCCN(C1CCN(C(=O)C2CCNCC2)CC1)[C@@H]1CCc2ccc(OC)cc2C1
not listed: [1]
inactive: all other assays above

CNCc1ccc(NC(=O)c2c[nH]c3c2C(=O)CCC3)cc1
not listed: [1] | [20]
inactive: all other assays above

CCOC(=O)c1ccc(C2CCC(NC[C@H](O)COc3ccc(O)c(NS(C)(=O)=O)c3)CC2)cc1 (stereo not given in full)
active: [2] 27.9 µM | [4] 31.1 µM | [5] 27.7 µM | [7] 25.1 µM | [8] 37.1 µM | [10] 27.5 µM
not listed: [9] | [18]
inactive: all other assays above

CCCCCCc1ccc(O)cc1O
active: [2] 32.5 µM | [3] 16.2 µM | [4] 39 µM | [5] 32.4 µM | [6] 3.97 µM | [7] 34.9 µM | [8] 39.8 µM | [9] 32.3 µM | [10] 32.5 µM | [11] 35.5 µM | [13] 36.6 µM | [15] 29.5 µM | [20] 31.8 µM | [16] 32.2 µM | [17] 30.9 µM
inactive: [18] | [19] | [12] | [14]

CC(C)=CCC/C(C)=C/CO
not listed: [9] | [19] | [20]
inactive: all other assays above

O=C(O)c1cc(N=Nc2ccc(S(=O)(=O)Nc3ccccn3)cc2)ccc1O
not listed: [18] | [19]
inactive: all other assays above

O=C(O)c1cccc(N(Cc2cccnc2)c2ccc(OC(F)F)c(OC(F)F)c2)c1
active: [4] 9.02 µM | [16] 32.8 µM
not listed: [9] | [19] | [20]
inactive: all other assays above

CC1(C)C(=O)N(Br)C(=O)N1Br
not listed: [1]
inactive: all other assays above

O=C1CCC(N2C(=O)c3ccccc3C2=O)C(=O)N1 (stereo not given)
not listed: [9] | [18] | [20]
inactive: all other assays above
